Nrf2 inh: Nrf2 pathway inhibition; A549 ARE-Fluc reporter, luciferase luminescence, 18-24 h; Potency, µM (series often up to 46 µM), for the others: top-dose activity change, negative = inhibition, usual class: inhibitors; 2.1% of 360,000 active; AID 504444; also: potency is read from the fitted curve at half-maximal effect; % is scaled to controls: 0 for no effect and ±100 for the full control effect; nearly all actives have a fitted effect of over 60% in size
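In this cell-based qHTS, ARE-driven firefly luciferase in A549 cells reports Nrf2 activity; the luminescent signal after BugLite lysis is the measured value, with a prior CellTiter-Fluor read for cell health.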
LDHA block: blocks human lactate dehydrogenase A. 0.15% of 480,000 active. AID 1347041. activity change, % (values are at about 110 or 230 µM). purified LDHA, NADH/diaphorase-resazurin fluorescence; hits give low values; in the data active = activity change below about -30%; inconclusive = mostly about -25% to -30%;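 also: plate controls were DMSO wells for no effect and wells without enzyme for full effect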
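Remaining NADH was detected by diaphorase (0.133 mg/mL) converting 37 µM resazurin to fluorescent resorufin, read at 0 and 20 minutes. The preceding 5-minute room-temperature reaction used 2 nM LDHA, 0.2 mM sodium pyruvate and 0.06 mM NADH at pH 7.4.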
A549 viability: A549 cytotoxicity, counter-screen for Nrf2 inhibitors | A549 ARE-Fluc cells, CellTiter-Fluor viability, 18-24 h | Potency, µM (top dose mostly 46 µM), without a hit: at the highest dose activity change, negative = cytotoxicity, hits mostly inhibitors | 0.16% of 390,000 active; also: potency is read from the fitted curve at half-maximal effect; % is scaled to controls: 0 for no effect and ±100 for the full control effect
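Cytotoxicity counterscreen: CellTiter-Fluor fluorescence was measured in A549 ARE_Fluc cells after 18-24 h of compound exposure in a concentration series. The subsequent BugLite luminescent read reports ARE-luciferase activity.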
ERG-DNA inh: ERG Ets/DNA interaction inhibition. P11308. fluorescence polarization, His-ERG Ets domain / labelled DNA. Potency, µM (highest dose often 76.9 µM), for the others: at the top dose FP activity, negative = inhibition, hits mostly inhibitors. 0.028% of 370,000 active. AID 624246; active = well fitted inhibition curve with a large enough effect in the polarisation, with a control signal flat; inconclusive = small, poorly fitted or top-dose-only effect, or effect the other way, or a change in a side signal; inactive = no such curve, though single readings can be large or run the other way; the % refers to the polarisation;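 also: polarization taken with two DNA probes labelled with fluorescein and Texas red; potency is read from the fitted curve at half-maximal effect; % of control where 0% means no effect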
Target sequence (P11308 whole entry, looked up, the tested form may be a part): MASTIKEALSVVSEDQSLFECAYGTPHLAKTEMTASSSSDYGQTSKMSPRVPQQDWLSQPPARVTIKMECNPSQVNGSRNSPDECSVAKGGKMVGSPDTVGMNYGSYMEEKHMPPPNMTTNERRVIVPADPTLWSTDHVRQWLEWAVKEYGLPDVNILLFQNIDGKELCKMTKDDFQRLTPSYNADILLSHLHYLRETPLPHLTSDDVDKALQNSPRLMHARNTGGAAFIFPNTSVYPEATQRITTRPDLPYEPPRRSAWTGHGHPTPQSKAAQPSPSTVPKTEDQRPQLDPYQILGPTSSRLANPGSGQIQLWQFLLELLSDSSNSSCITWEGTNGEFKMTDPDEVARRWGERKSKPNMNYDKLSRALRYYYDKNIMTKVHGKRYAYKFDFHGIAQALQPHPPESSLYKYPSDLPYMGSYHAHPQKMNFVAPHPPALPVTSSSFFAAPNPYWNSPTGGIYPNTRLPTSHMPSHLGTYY
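His-tagged ERG Ets domain (1 uM in the protein solution; 300mM KCl, 50mM Tris-HCl, 1mM EDTA, 1mM DTT, pH 7.5) received compound, then a probe mix of 5 nM fluorescein-DNA and 100nM Texas-615-DNA. Fluorescence polarization was read for both dyes.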
ALOX12 inh: inhibitors of human 12S-lipoxygenase ALOX12. P18054. purified 12hLO, xylenol orange hydroperoxide absorbance. Potency, µM (top dose mostly 108 µM), for inactives: top-dose activity change, negative = inhibition, most hits filed as inhibitors. 1.1% of 580,000 active. AID 1671190; also: potency is read from the fitted curve at half-maximal effect; % is scaled to controls: 0 for no effect and ±100 for the full control effect
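Purified human 12hLO at 150 nM in 25 mM Hepes, 0.01% Triton X-100, pH 7.0, preincubated 15 min at room temperature with compound. Reaction started with 40 uM arachidonic acid, 30 min at room temperature. Hydroperoxide measured by Fe-xylenol orange, 573/405 nm absorbance ratio.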
Nrf2 ARE act: activates Nrf2 signaling; 0.31% of 410,000 active; AREc32 ARE-luciferase reporter (MCF7-derived line), luminescence, 24 h; Potency, µM (highest dose often 46.1 µM), without a hit: at the top dose activation, actives largely listed as activators; also: potency is read from the fitted curve at half-maximal effect; % of control where 0% means no effect; nearly all actives have a fitted effect of over 65% in size
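For detection, Steady-Glo was added and plates sat 30 min at RT; before that, AREc32_Fluc cells grown overnight in OPTI-MEM/5% FBS had been treated with 23 nL compound for 24 hr at 37 deg C.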
Starred values were filed as active, the others as inactive; u = inconclusive; x = no result shown. Only some compounds are listed: those with a hit (about 2.7% of all), similar ones and a draw of the others. Unless noted, calls follow the shape of the dose curve; as a rule, active = well fitted curve in the direction sought with a large enough effect; inconclusive = small, poorly fitted or top-dose-only effect, or another doubt; inactive = no such curve, though single readings can be large; an effect the other way counts as inactive or inconclusive.

SMILES	Nrf2 inh	LDHA block	A549 viability	ERG-DNA inh	ALOX12 inh	Nrf2 ARE act
COc1ccc(C(=O)O)cc1NC(=S)NC(=O)C(c1ccccc1)c1ccccc1	3%	1	0%	4%	35µM*	0%
CSc1ccc(-c2nc3c(C)cccn3c2Nc2ccc3c(c2)OCCO3)cc1	-29%	5	1%	5%	1.4µM*	8%
CC(=O)NCc1ccc(-c2csc(Nc3ccc(F)cc3)n2)s1	x	6	x	x	u	x
COc1cccc(CC(=O)N2CCC3(CC2)NC(=O)N(c2cccc(F)c2)N3)c1	x	x	x	x	5µM*	x
CSc1nsc(N/N=C/c2ccc3c(c2)OCO3)c1C#N	4%	-2	0%	3%	u	6%
O=c1c2c(-c3cccs3)csc2nc(CN2CCOCC2)n1CCOc1ccc(F)cc1	x	11	x	x	4%	x
COc1cc(OC)c(OC)cc1/C=N/Nc1nc2ccccc2[nH]1	1%	-5	-4%	-5%	393%	-1%
O=C(NCC1CCCO1)C(c1cccs1)N(Cc1ccccc1Cl)C(=O)c1ccc(-c2ccccc2)[nH]1 (configuration not stated)	23µM*	-3	-6%	6%	-8%	0%
S=c1[nH]c2cc(Br)cnc2[nH]1	-3%	-6	-6%	-2%	40µM*	0%
COc1ccc(C(=O)NNC(=S)NC(=O)c2ccco2)cc1	u	0	-1%	-8%	0%	0%
CNc1snc(C)c1C(=O)OC(C)C(=O)c1ccc(F)cc1 (configuration not stated)	21µM*	-6	-5%	1%	286%	0%
COc1cc(CNc2ncnc3c2[nH]c2ccc(C)cc23)cc(OC)c1	15µM*	-5	-20%	5%	u	7%
O=C(c1ccc(Cl)s1)N1CCN(c2nc3ccccc3s2)CC1	7.3µM*	-1	-14%	-4%	-5%	1%
O=c1[nH]c2ccccc2c2nc3ccccn3c12	-29%	1	-6%	-2%	-15%	22%
CC(c1ccc(Cl)cc1)n1c(-c2ccc3ccccc3n2)n[nH]c1=S (configuration not stated)	18µM*	-5	u	-1%	u	0%
Cc1cc(Br)ccc1NC(=O)c1nc2ccccc2nc1N1CCN(C)CC1	x	0	x	x	3%	x
COCCN(Cc1cc2cc(C)ccc2[nH]c1=O)C(=O)c1cccnc1	x	3	x	x	4%	x
CCSc1nc2sc3c(c2c(=O)n1-c1ccc(OC)cc1)CCN(C)C3	23µM*	0	-2%	9%	0%	0%
Cc1ccc(CNC(=O)CC2Nc3c4ccccc4nc(=S)n3C2=O)cc1 (configuration not stated)	x	x	x	x	-8%	x
O=c1[nH]c(=O)n(Cc2ccccc2)c2c1C(C(F)(F)F)(C(F)(F)F)N=C(c1ccccn1)N2	x	-4	x	x	u	x
C#CCNC(=O)c1ccccc1NCC(=O)NC(=O)NCc1ccccc1	x	7	x	x	u	x
COc1ccc(/C=C/C(=O)Nc2ccc3c(c2)Cc2ccccc2-3)cc1	x	-1	x	x	-2%	x
CC(C)C[C@@H](CN1CCCC1CN1C(=S)NC[C@@H]1Cc1ccccc1)N1C[C@H](Cc2ccccc2)N(CC2CCCCCC2)C1=S (some centres not stated)	x	-2	x	x	35µM*	0%
COc1ccc(C(=O)/C(=C/c2ccco2)c2nc3ccccc3o2)cc1	x	4	x	x	14µM*	x
Cn1c(=O)n(C)c2cc(S(=O)(=O)Nc3ccccc3)ccc21	23µM*	-6	-7%	-2%	3%	5%
Cn1c(=O)c2c(nc(SCC(=O)O)n2Cc2ccc(F)cc2Cl)n(C)c1=O	x	2	x	x	-8%	x
